# From ChEMBL document CHEMBL3988442, “University of Dundee, Small-Polar-MMV Screening Library” (2021)
# For some of these results: Potency and affinity values are given separately.
# How the values were obtained:
# Design in all cases: scale not given: direction of the effect not stated beside the values
# [1] = biological target: Protein translocase subunit SecA (Escherichia coli (strain K12)) (UniProt P10408); assay: Assay to Identify E. coli SecA ATPase Inhibitors; assay type: functional; conditions: 30 µM
# [2] = biological target: T1, Ubiquitin-activating enzyme e1, putative (Leishmania donovani (strain BPK282A1)) (UniProt E9BSI1); assay: Leishmania donovani Ubiquitin Activating Enzyme (LdE1); assay type: functional; conditions: 30 µM
# T1 sequence (whole entry): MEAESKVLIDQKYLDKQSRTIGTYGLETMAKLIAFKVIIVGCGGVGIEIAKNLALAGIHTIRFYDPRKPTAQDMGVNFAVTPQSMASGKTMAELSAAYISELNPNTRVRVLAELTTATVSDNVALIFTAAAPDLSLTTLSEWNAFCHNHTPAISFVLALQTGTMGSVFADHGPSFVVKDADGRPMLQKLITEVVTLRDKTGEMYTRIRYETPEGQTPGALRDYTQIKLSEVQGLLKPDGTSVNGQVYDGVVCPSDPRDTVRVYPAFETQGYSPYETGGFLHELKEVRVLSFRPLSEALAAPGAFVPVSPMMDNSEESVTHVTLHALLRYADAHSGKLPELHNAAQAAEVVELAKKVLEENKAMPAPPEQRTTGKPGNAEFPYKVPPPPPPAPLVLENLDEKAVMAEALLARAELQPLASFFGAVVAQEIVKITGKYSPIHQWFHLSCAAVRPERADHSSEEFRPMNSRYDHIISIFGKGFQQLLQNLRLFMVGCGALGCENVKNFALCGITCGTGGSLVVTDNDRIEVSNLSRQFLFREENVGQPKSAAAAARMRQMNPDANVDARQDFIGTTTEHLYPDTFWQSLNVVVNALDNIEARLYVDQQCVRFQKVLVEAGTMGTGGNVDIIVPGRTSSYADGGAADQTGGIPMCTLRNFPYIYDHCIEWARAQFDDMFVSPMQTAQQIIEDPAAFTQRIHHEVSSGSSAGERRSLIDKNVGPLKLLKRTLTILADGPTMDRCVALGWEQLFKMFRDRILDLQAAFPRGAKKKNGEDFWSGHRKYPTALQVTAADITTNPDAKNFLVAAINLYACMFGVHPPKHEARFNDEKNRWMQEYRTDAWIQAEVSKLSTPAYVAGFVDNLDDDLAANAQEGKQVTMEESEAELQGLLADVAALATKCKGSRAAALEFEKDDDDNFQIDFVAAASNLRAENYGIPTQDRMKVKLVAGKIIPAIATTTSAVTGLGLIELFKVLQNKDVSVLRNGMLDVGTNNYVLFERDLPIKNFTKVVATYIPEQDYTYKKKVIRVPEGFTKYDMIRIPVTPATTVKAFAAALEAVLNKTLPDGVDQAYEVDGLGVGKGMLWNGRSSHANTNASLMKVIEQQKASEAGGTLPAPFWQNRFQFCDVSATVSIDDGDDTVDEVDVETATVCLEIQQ
# [3] = biological target: AMP-activated protein kinase, AMPK (Homo sapiens) (UniProt P54646+O43741+P54619+Q9UGJ0+Q9Y478+Q13131+Q9UGI9); assay: AMP-dependent Kinase enzyme assay. An in vitro enzyme assay that detects ADP turnover that is directly proportional to AMPK activity. This uses naive AMPK that is activated during the assay with MK-8722; assay type: functional; conditions: 30 µM
# [4] = biological target: Sialic acid-binding Ig-like lectin 9 (Homo sapiens) (UniProt Q9Y336); assay: Hs-Siglec9 ALPHAscreen SOP 20170721; conditions: 10 µM
# Trypanosoma cruzi = assay: Trypanosoma cruzi phosphomannomutase and mannose-1-phosphate guanylyltransferase assay; assay type: functional; conditions: 10 µM
# [5] = biological target: T2, Arginase-2, mitochondrial (Homo sapiens) (UniProt P78540); assay: in vitro enzyme assay to detect the production of urea directly proportional to the activity of Arginase II; assay type: functional; conditions: 33.3 µM; note: in the data most compounds retested in dose-response had high values
# T2 sequence (whole entry): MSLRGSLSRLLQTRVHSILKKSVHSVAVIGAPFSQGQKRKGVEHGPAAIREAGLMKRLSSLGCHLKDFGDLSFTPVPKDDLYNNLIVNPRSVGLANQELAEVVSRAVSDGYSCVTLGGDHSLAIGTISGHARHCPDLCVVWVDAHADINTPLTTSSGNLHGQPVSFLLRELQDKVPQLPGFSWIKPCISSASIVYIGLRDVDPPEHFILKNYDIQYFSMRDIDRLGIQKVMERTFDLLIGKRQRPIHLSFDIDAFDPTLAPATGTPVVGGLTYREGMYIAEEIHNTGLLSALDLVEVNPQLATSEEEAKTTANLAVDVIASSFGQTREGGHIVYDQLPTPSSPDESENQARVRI
# [6] = biological target: T3, Proteasome subunit beta (Trypanosoma cruzi) (UniProt O96673); assay: Trypanosoma cruzi proteasome chymotrypsin-like activity (TcProtChymo) assay.; note: in the data most compounds retested in dose-response had high values; assay type: functional; conditions: 9.37 µM
# T3 sequence (whole entry): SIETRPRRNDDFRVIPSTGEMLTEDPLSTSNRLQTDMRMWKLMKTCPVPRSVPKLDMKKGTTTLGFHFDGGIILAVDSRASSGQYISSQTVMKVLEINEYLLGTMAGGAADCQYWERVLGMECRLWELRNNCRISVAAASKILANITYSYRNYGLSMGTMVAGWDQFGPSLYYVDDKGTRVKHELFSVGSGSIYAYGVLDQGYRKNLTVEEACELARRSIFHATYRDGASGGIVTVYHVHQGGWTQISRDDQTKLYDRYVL
# Homo sapiens = species on record: Homo sapiens; assay: To identify inhibition of the IFN signalling (Jak-Stat) pathway via expression of an eGFP reporter gene under the control of an IFN-stimulated response element (ISRE) containing MxA promoter.; assay type: functional; conditions: 30 µM
# [7] = biological target: T4, Tyrosyl-tRNA synthetase, putative (Trypanosoma cruzi (strain CL Brener)) (UniProt Q4DSP6); assay: Trypanosoma cruzi tyrosyl tRNA synthetase (TcYRS) _High Tyrosine SOP; assay type: functional; conditions: 30 µM; note: in the data most compounds retested in dose-response had high values
# T4 sequence (whole entry): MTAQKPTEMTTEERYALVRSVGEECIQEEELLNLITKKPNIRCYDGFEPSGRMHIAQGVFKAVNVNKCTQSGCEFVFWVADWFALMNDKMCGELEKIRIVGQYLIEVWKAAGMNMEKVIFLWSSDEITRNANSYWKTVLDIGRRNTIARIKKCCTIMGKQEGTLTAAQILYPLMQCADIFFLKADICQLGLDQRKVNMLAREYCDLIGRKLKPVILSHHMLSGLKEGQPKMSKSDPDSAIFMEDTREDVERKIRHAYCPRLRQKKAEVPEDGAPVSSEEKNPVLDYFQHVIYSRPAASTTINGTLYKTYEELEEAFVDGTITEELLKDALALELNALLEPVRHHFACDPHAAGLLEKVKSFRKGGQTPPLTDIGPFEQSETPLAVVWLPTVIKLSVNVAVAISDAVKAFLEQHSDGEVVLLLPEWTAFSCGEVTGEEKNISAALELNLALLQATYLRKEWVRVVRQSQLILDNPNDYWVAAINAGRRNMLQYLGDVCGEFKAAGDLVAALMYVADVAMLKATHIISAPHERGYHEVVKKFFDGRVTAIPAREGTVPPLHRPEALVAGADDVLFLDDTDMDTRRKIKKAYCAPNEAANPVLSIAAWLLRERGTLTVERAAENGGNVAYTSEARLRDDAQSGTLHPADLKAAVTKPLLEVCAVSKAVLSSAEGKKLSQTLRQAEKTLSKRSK
# [8] = biological target: T4, Tyrosyl-tRNA synthetase, putative (Trypanosoma cruzi (strain CL Brener)); assay: Trypanosoma cruzi tyrosyl tRNA synthetase (TcYRS) SOP; assay type: functional; conditions: 30 µM
# [9] = biological target: Chromo domain-containing protein 1 (Saccharomyces cerevisiae (strain ATCC 204508 / S288c) (Baker's yeast)) (UniProt P32657); assay: ScCHD-1 Enzyme Inhibition Assay; assay type: functional; conditions: 30 µM; note: in the data most compounds retested in dose-response had high values
# Chromo domain-containing protein 1 (Saccharomyces cerevisiae (strain ATCC 204508 / S288c) (Baker's yeast)), sequence (P32657 whole entry, the tested form may be a part): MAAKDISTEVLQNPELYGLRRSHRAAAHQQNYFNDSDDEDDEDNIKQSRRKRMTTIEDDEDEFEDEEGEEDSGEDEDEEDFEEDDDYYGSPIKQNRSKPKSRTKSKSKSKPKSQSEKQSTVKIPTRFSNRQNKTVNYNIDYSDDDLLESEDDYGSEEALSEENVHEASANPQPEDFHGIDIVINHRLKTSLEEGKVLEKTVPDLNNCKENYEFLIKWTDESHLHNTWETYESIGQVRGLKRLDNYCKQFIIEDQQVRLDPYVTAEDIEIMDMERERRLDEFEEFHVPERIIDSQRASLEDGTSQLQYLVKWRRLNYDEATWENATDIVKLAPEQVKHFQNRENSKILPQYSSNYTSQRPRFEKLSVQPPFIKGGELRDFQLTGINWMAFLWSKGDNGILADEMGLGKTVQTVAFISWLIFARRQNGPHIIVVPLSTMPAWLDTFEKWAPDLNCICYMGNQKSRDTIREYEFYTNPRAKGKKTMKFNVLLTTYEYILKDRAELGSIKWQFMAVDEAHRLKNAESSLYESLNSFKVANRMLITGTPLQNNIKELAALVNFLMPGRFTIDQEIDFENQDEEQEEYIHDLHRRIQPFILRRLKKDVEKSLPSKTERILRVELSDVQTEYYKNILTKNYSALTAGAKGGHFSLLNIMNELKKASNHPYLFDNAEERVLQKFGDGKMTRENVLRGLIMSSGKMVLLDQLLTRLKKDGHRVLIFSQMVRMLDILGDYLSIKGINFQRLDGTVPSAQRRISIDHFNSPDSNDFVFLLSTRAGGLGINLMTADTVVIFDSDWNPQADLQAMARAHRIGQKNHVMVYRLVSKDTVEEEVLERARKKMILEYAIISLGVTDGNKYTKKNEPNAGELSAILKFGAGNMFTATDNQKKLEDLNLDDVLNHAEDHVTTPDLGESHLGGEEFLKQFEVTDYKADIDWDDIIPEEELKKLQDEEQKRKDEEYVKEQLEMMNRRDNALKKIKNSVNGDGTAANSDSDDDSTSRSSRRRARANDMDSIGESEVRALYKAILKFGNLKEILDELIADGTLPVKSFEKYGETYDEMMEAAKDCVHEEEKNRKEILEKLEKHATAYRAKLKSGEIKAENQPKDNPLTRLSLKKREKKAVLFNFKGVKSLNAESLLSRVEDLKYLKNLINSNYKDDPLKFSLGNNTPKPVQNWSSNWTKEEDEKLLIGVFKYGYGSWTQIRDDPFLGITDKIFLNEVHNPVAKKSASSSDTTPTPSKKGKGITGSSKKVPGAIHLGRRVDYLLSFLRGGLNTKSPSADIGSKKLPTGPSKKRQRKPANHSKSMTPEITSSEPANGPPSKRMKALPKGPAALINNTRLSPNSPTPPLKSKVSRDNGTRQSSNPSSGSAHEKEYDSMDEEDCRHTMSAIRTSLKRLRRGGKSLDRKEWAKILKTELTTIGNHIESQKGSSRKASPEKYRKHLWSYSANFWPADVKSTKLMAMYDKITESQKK
# Sialic acid-binding Ig-like lectin 9 (Homo sapiens), sequence (Q9Y336 whole entry): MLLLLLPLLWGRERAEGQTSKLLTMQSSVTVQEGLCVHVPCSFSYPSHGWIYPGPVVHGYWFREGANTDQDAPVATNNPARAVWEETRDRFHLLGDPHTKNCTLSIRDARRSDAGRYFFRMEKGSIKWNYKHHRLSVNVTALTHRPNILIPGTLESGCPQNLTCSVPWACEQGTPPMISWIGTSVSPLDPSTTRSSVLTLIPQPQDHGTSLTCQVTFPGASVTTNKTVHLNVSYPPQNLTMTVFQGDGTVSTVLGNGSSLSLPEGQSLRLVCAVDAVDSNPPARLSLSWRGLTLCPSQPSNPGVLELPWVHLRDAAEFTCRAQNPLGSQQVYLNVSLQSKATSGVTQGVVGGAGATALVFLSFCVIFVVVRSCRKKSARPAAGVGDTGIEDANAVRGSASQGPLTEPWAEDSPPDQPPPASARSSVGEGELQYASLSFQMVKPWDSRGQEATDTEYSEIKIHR
# Protein translocase subunit SecA (Escherichia coli (strain K12)), sequence (P10408 whole entry): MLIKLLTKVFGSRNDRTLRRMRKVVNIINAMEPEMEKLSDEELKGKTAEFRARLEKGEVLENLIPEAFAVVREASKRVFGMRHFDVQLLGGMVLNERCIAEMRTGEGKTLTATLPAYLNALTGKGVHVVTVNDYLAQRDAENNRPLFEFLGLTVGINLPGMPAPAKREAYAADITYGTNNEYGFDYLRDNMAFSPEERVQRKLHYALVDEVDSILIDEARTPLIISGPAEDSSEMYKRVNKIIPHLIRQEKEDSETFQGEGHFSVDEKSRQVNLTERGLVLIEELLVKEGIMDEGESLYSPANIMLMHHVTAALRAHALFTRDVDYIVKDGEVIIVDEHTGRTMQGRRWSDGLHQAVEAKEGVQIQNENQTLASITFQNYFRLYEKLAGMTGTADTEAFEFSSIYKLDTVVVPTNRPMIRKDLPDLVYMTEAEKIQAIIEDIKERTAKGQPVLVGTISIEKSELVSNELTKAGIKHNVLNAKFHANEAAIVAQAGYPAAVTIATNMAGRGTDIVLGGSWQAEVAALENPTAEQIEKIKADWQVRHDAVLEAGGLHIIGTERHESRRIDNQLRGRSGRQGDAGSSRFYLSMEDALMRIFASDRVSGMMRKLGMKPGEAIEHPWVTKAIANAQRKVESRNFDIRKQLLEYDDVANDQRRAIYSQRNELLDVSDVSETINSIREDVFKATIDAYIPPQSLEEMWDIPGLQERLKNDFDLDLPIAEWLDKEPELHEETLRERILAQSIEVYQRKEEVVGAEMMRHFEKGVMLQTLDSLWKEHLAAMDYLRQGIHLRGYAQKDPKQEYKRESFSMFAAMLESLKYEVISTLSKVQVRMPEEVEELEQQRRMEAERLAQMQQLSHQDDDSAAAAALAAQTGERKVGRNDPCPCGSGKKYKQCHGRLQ
SMILES,Percent Effect [1] [%],Percent Effect [2] [%],Percent Effect [3] [%],Percent Effect [4] [%],Percent Effect (Trypanosoma cruzi) [%],Percent Effect [5] [%],Percent Effect [6] [%],Percent Effect (Homo sapiens) [%],Percent Effect [7] [%],Percent Effect [8] [%],Percent Effect [9] [%]
CCc1n[nH]c(C2CN(CCc3ccncc3)CCO2)n1 (stereo not drawn),-6.01,3.8,7.99,7.24,0.103,0.215,1.72,14,1.04,7.59,-9.31
O=C1CC(NCc2ccncc2)CN1Cc1cccc(F)c1 (stereo not drawn),-3.06,-2.7,-0.958,0.392,-2.9,-2.86,11.6,-9.68,1.59,2.44,-0.358
CCN(c1ccc(C(=O)N2CCCC2)cc1)S(=O)(=O)CC,2.05,-1.39,3.96,-5.1,-0.486,1.32,2.46,-27.1,1.05,0,2.93
Cc1cc(C)n(CC2CN(CCOc3cccc(F)c3)CCO2)n1 (stereo not drawn),-4.88,7.89,0.382,4.47,1.59,-3.24,1.1,24.5,4.43,16.1,-3.81
Cn1cc(CN2CCC3(CCCN(Cc4ccccn4)C3)CC2)cn1,-1.45,-5.48,-0.391,0.486,2.98,1.2,4.54,-10.8,3.12,1.24,3.63
COc1cccc(OCC2CCCN(C(=O)c3cnc(C)nc3O)C2)c1 (stereo not drawn),0.517,8.11,-1.51,13.5,5.02,11.9,7.24,-19,7.94,17.1,-2.95
O=C(c1ccoc1)N1CC[C@H]2OCC[C@@]2(COc2ncccc2F)C1,-6.18,18.9,-5.57,25.4,3.23,2.73,6.78,-2.11,4.3,21,-7.11
N#Cc1ccccc1CN1C[C@@H]2CC[C@H](C1)N(CC1CC1)C2=O,-0.53,13.5,-0.476,12.4,1.74,2.38,13.4,4.71,4.76,14.6,-0.908
